A selection: hits, their analogues and other compounds. The true share with any hit is near 3.4%.
GPR151 activ: activators of human GPR151; activation, % at 11.2 µM; Q8TDV0; AID 1508602; 650,000 compounds, 1% hits; PathHunter beta-arrestin GPR151 cells, luminescence; in the data active = activation above about 4.9%
FBW7 act: human FBW7 E3 ligase activation, primary screen; normalized activity (activation), % at 26.1 µM; AID 1259310; AlphaScreen FBW7–phospho-cyclin E peptide binding, activator screen; 650,000 compounds, 0.13% hits; Q969H0; in the data active = normalized activity above about 1.9%;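 note: purified mutant Fbw7 with reduced substrate affinity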
TEAD-YAP block: TEAD-YAP interaction inhibition; inhibition, % at 9.12 µM; 640,000 compounds, 1.4% hits; HEK-TIYL cells, TEAD-Gal4/YAP UAS-luciferase luminescence; AID 1259422; in the data active = inhibition above about 32%
MITF inh: blocks human microphthalmia-associated transcription factor; inhibition, % at 2.6 µM; 650,000 compounds, 0.91% hits; AID 1259374; AlphaScreen MITF homodimerization, bead proximity signal; in the data active = inhibition above about 50%
Target sequence (O75030 whole entry, looked up): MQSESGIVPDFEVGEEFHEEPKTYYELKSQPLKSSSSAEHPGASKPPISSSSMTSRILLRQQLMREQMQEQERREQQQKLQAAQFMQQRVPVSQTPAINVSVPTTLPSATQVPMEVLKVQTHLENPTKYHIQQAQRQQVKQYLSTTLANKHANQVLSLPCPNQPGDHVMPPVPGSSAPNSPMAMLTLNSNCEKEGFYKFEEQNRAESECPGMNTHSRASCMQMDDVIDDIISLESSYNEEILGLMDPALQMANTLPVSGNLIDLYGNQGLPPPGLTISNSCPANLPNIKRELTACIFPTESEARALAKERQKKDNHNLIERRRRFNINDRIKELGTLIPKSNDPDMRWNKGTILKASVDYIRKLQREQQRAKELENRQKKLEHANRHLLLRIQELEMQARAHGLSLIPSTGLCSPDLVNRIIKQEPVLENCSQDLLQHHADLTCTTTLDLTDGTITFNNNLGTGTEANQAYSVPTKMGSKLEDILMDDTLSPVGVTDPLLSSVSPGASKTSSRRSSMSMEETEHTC
Numbers stand for hits; . = inactive.

SMILES	GPR151 activ	FBW7 act	TEAD-YAP block	MITF inh
CCC1C(=O)NCCN1Cc1ccc2c(c1)CN(Cc1c(C)nc3sccn13)CCO2 (stereo not given)	.	.	34.7	.
COC(=O)C1=CN(Cc2ccc(Cl)cc2)C=C(C(=O)OC)C1c1ccc(O)c(OC)c1	.	.	.	.
CCOc1ccc(CN2CCN(C(=O)c3ccccc3F)CC2)cc1	.	.	40	.
O=C1c2ccccc2NC(c2ccc3c(c2)OCO3)N1Cc1ccccc1 (stereo not given)	.	.	.	.
Fc1cccc(Nc2nc(Cl)nc(Cl)n2)c1	.	.	.	.
CC(=O)NC(c1ccc2c(c1)OCO2)c1cc(Cl)c2cccnc2c1O (stereo not given)	.	.	70.6	.
OCCCNc1ccc2ncc(-c3ccc4c(c3)OCO4)n2n1	.	.	61	.
CC1=C(c2ccc(C)cc2)S(=O)(=O)NC1=NCc1ccc(OC(C)C)cc1	.	.	.	.
O=C1CCCN1CCCNc1nc(Nc2ccc3ncccc3c2)nc2c1ncn2-c1ccccc1	.	.	72	.
COc1ccc2c(c1)C(=O)NC2CC(=O)NC1(c2ccccc2OC)CCCC1 (stereo not given)	.	.	49	.
COc1ccc(/C=C2\SC(=Nc3ccc(F)cc3)NC2=O)cc1O	.	.	52	.
CCc1c(C)sc2ncn(C3CCN(C(=O)CCn4nc(C)cc4C)CC3)c(=O)c12	.	.	.	.
COc1cc(Nc2nc(Nc3ccc(N4CCOCC4)cc3)c3[nH]cnc3n2)cc(OC)c1OC	.	.	64	.
NC1=C/C(=N\S(=O)(=O)c2ccccc2)c2ccccc2C1=O	.	.	96	.
Cc1ncn(-c2ccc(Nc3ncc4cccc(-c5ccccn5)c4n3)cc2)n1	.	.	42	.
Cc1cc(C)c(OCCCCN2CCNCC2)c(C)c1	.	.	.	.
c1ccc(-c2nc3cnccn3c2NCc2ccc3c(c2)OCO3)cc1	.	.	.	.
O=C(/C=C/c1ccc(Cl)cc1Cl)Nc1ccccc1F	.	.	47	.
COc1cc(Nc2nc(Nc3nc4ccccc4n3C)nc3c2ncn3-c2ccccc2)cc(OC)c1OC	.	.	42	.
CC(C)n1cc(-c2ccc3ccccc3n2)cn1	.	.	82.3	.
Cc1ccc(S(=O)(=O)N/N=C/c2ccccc2O)cc1	.	.	.	.
COc1cc(/C=C2/SC(=Nc3ccc(O)cc3)NC2=O)ccc1O	.	.	49	.
Cc1ccc(-c2nc3cccnc3s2)cc1NS(=O)(=O)c1ccc(Cl)cc1	.	.	.	.
CCCNc1ccnc(Nc2ccncc2)n1	.	.	36	.
CCOc1ccc(-c2c3cc(O)c(=O)cc-3oc3cc(O)c(O)cc23)cc1	.	.	.	111
SMILES	GPR151 activ	FBW7 act	TEAD-YAP block	MITF inh
CCOc1ccc(NS(=O)(=O)c2ccc(OC)c(OC)c2)cc1	.	.	.	.
OCCNc1ncnc2nc(N3CCN(Cc4ccc5c(c4)OCO5)CC3)[nH]c12	.	.	.	.
CC1=CC(C)(C)Nc2ccc(OC(=O)c3ccc4c(c3)OCO4)cc21	.	.	.	.
Cc1nc(Cl)c(C(=O)NCc2ccccc2)c(C)c1Cl	.	.	.	.
CC1(C)c2ssc(=S)c2-c2ccccc2N1C(=O)c1ccccc1	.	.	57	.
N/C(=N\OC(=O)c1ccccc1Br)c1ccccn1	.	.	66	.
O=C1c2cccc([N+](=O)[O-])c2C(=O)N1c1ccc(Oc2cccc3ccccc23)cc1	.	.	74	.
CC(=O)C1C(c2cccs2)NC(=O)NC1(O)C(F)(F)F (stereo not given)	.	.	.	.
Cc1ccc2nc(NC(=O)CN3C(=S)NC(C)(C)CC3C)sc2c1 (stereo not given)	.	.	.	.
CCCNc1nc(N2CCCC2CO)nc2c1ncn2-c1ccsc1 (stereo not given)	.	.	36.7	.
CCc1cc2c(=O)c(-c3ccc4c(c3)OCCCO4)coc2cc1OC(=O)c1ccco1	.	.	44	.
C=CCn1c(=N)c(C(=O)NC)cc2c(=O)n3cccc(C)c3nc21	.	.	.	.
CCCCNc1nc2cc(OC)c(OC)cc2c2nc(-c3cccnc3)nn12	.	.	.	.
COc1ccc(C2=NN(C(=O)c3cc(OC)c(OC)c(OC)c3)C(c3ccc(F)cc3)C2)cc1OC (stereo not given)	.	.	49.5	.
COc1cccc(C2=CC(c3cccc(OC)c3OC)n3nnnc3N2)c1 (stereo not given)	.	.	.	.
COc1cccc(CNC(=O)c2cc(-c3ccccn3)nc3ccccc23)c1	.	.	.	.
NS(=O)(=O)c1ccc(NS(=O)(=O)c2ccc(O)c(C(=O)O)c2)cc1	.	.	.	.
O=C(N/N=C/c1cc(Cl)cc([N+](=O)[O-])c1O)c1ccccc1Br	.	.	.	.
CCOc1ccc(/C=C(/C#N)c2ccc3c(c2)OCO3)cc1	.	.	.	.
Cc1cccc(-c2cc(C(=O)N3CCN(c4ccc([N+](=O)[O-])cc4)CC3)c3ccccc3n2)c1	.	.	.	.
CCNc1nc(NCC)nc(-n2nc(C)cc2C)n1	.	.	53	.
OCCNc1nc(N2CCN(c3ccccn3)CC2)nc2c1ncn2-c1ccsc1	.	.	50.9	.
COc1ccc(OCc2cc(C(=O)NCC(C)(C)CO)no2)c(Cl)c1	.	.	.	.
N#CCCN(C(=O)CCl)c1ccccc1F	.	.	46	.
CCOC(=O)CSc1ncnc2scc(-c3ccc(F)cc3)c12	.	2.4	.	.
SMILES	GPR151 activ	FBW7 act	TEAD-YAP block	MITF inh
C=CCOc1ccc(C=C2C(=O)N(C)C(=S)N(C)C2=O)cc1OC	.	.	.	67
COc1ccc(NS(=O)(=O)c2ccc(-c3ccc(S(=O)(=O)Nc4ccc(OC)cc4OC)cc3)cc2)c(OC)c1	.	.	.	.
COc1cc(C2C=C(c3ccccc3)Nc3ncnn32)cc(OC)c1OC (stereo not given)	.	.	61	.
CCOc1cc(/C=N/Nc2nc3c(c(=O)n(C)c(=O)n3C)n2Cc2ccccc2)ccc1O	.	.	43.7	.
COc1ccc(N2CCN(S(=O)(=O)c3ccc(C)cc3)CC2)c([N+](=O)[O-])c1	.	.	.	.
CC1(C)CC2CC(C)(CN2c2ccc(C(=O)O)cc2[N+](=O)[O-])C1 (stereo not given)	.	.	35	.
CC(C)n1cnc2c(NCc3nc4ccccc4[nH]3)nc(N3CCN(c4ccccn4)CC3)nc21	.	.	71.6	.
CCCN1C=C(C(=O)OC)C(c2cccc(Oc3ccccc3)c2)C(C(=O)OC)=C1	.	2.1	.	.
CC(=O)Nc1ccc(Nc2ncnc3nc(-c4ccc(N5CCOCC5)nc4)[nH]c23)cc1	.	.	.	.
CC(C)n1cnc2c(NCc3nc4ccccc4[nH]3)nc(-c3ccc(C(N)=O)cc3)nc21	.	.	77	.
O=C(Nc1nc(-c2ccccn2)cs1)c1cccc(Oc2ccccc2)c1	.	.	37	.
CCCOC(=O)c1c(NC(=O)/C=C/C(=O)O)sc2c1CCCC2	.	.	37	.

Assay outcomes as filed in PubChem BioAssay.
